Dicer processing = inhibitors of human Dicer processing of pre-microRNA | actives 6% (n = 47,000) | cat-ELCCA pre-miR-21 Dicer processing, chemiluminescence; hits give high values | z-score at 25 µM | Q9UPY3 | AID 1347074; in the data active = z-score above about 3, passing the limit was not always enough;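 note: plate controls were vehicle for no effect and no enzyme for full effect; higher signal means more uncleaved substrate so more Dicer inhibition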
Numbers without * were called inactive. This excerpt belongs to a sample that is enriched for hits.

SMILES | Dicer processing
O=C(CSC1=NCCCCC1)c1ccc([N+](=O)[O-])cc1 | -2.1
CCn1c(=S)[nH]c2sc(C)c(C)c2c1=O | -1.1
Cc1cc(Cl)ccc1NNC(N)=S | 1.4
COCCOC(=O)C1=C(C)NC2=C(C(=O)CC(c3cccs3)C2)C1c1ccsc1 (stereo unspecified) | 1.4
O=C1SC(Nc2cccc(Br)c2)C(=O)N1c1ccccc1 (stereo unspecified) | 58
COc1ccccc1C1C(C(=O)OCC2CCCO2)=C(C)NC2=C1C(=O)CCC2 (stereo unspecified) | -0.11
O=C(NCc1ccncc1)c1cc(-c2ccc3c(c2)OCO3)nc2ccccc12 | 1.3
CCOC(=O)c1c(C)oc2ccc(NS(=O)(=O)c3ccc(Cl)cc3)cc12 | 3.6*
COc1cc(C2Nc3ccccc3NC3=C2C(=O)CC(c2ccccc2)C3)cc(Cl)c1O (stereo unspecified) | 3.2*
CCSC1=C(C#N)C(=O)NC(c2ccc(OC)cc2OC)S1 (stereo unspecified) | 0.09
CCCC1=NN(c2ccccc2)C(=O)C1 | -6.7
Cn1c(SCc2nc(-c3ccccc3)no2)nnc1-c1cccs1 | 3.1*
O=c1[nH]c2ccccc2c(=O)n1CCSc1ccccc1 | -0.98
CSC1=NC=C(C#N)C2=NC(C)(c3ccc(Cl)c(Cl)c3)NN12 (stereo unspecified) | -0.18
N#Cc1c(F)cccc1NC1CCN(Cc2ccccc2)CC1 | 1.1
c1ccc2c(-c3csc(-c4ccc(-c5ccno5)s4)n3)csc2c1 | -1.4
CCOc1ccc(C(=O)CC2(O)C(=O)Nc3ccccc32)cc1 (stereo unspecified) | 3.4*
Cc1cc(Br)ccc1NCN1C(=O)c2ccccc2C1=O | 9.1
CC(C)Cc1nc2sc3c(NCC4CCCO4)ncnc3c2c2c1COC(C)(C)C2 (stereo unspecified) | 0.39
Cc1ccc(S(=O)(=O)NNc2c(Cl)cc(Cl)cc2Cl)cc1 | 0.84
Cc1cc(C)c(N=c2oc(C(C)(C)C)cs2)cc1C | -3.4
O=C(NCc1cccs1)C1CC(c2cccc(Br)c2)=NO1 (stereo unspecified) | -0.72
CS/C(=N\S(=O)(=O)c1ccccc1)N1CCCC1 | 2.1
COc1ccccc1C1/C(=C(\O)c2ccc(Br)cc2)C(=O)C(=O)N1CCCn1ccnc1 (stereo unspecified) | -2.4
Nc1ncc(C(=O)Nc2ccccc2F)c(C(F)(F)F)n1 | 0.68
SMILES | Dicer processing
COc1ccc(C2=Nc3ccccc3SC(c3cccc(O)c3)C2)c(O)c1 (stereo unspecified) | -0.77
CCOc1ccccc1C(=O)NC(Nc1ncccn1)(C(F)(F)F)C(F)(F)F | -1
Cc1cccc(Nc2nc3nonc3nc2Nc2ccc(F)cc2)c1C | 2.4
O=c1oc(-c2ccc(Br)cc2)nc2ccccc12 | 3*
CCC1CCC(C)N(C(=S)Nc2ccc(Cl)c(Cl)c2)C1 (stereo unspecified) | 0.9
Cc1cccc(NC(c2ccc(O)cc2)c2ccc3ccc(C)nc3c2O)n1 (stereo unspecified) | 2.5
COc1cc(C(Nc2cc(C)ccn2)c2ccc3cccnc3c2O)ccc1O (stereo unspecified) | 11*
COC(=O)c1c(C)oc2cc(Br)c(OCc3ccccc3)cc12 | 2.4
CCOC(=O)c1nnn(-c2nonc2N)c1-c1ccccc1Cl | 1.3
CCOC(=O)c1c(NC(=O)C(Cl)(Cl)Cl)nc(SC)n1-c1ccccc1OC | -1.7
COc1c(Br)csc1-c1nc(-c2ccc(C(F)(F)F)cc2)no1 | -0.15
CCCN1C(=O)C(O)(CC(=O)c2c(C)n[nH]c2C)c2cc(Br)ccc21 (stereo unspecified) | 3.2*
N=C(N)SCc1ccc(F)cc1 | 0.2
Cc1ccc(C2C(C(=O)c3cccs3)=C(O)C(=O)N2CCCn2ccnc2)cc1 (stereo unspecified) | 3.3*
C=CCn1c(SCC(=O)c2ccccc2F)nc2sc(C)c(C)c2c1=O | -1.2
O=c1cc(CSc2ccc(Cl)cc2)nc2nc[nH]n12 | 4.4*
CCOC(=O)C1=C(C)NC2=C(C(=O)CC(C)(C)C2)C1c1ccc(OC(C)=O)cc1 (stereo unspecified) | 6.8*
CCOc1ccc2nc(C)cc(Nc3ccc(N(C)C)cc3)c2c1 | 4.5*
COc1cccc(CNc2ncc(-c3ccc(Br)cc3)n2C)c1 | 1.1
COC(=O)c1cccc(CO/N=C(\C)c2ccc(Cl)c(Cl)c2)c1 | -0.87
O=C(O)Cn1cnc2sc(-c3ccccc3)cc2c1=O | -0.51
Cc1cc(C)c(CSC2=NCCN2)c(C)c1CSC1=NCCN1 | -3.8
COc1ccccc1C1Oc2ccccc2C2CC(c3cccnc3)=NN21 (stereo unspecified) | 2.4
Cc1ccc(-c2nnc(SCC(=O)O)o2)cc1 | 0.56
Cc1nnc(SCC(=O)c2c[nH]c3ccccc23)n1-c1ccccc1 | 4.3*
SMILES | Dicer processing
COc1ccc(OC)c(-c2sccc2CC(=O)O)c1 | 3.8*
Cc1cc(S(=O)(=O)n2cccc2)c(C)cc1Cl | -0.38
CC(C)(C)c1cc2nc(C(F)(F)F)cc(Oc3ccccc3)n2n1 | 0.23
COc1cccc(/C=C2\SC(=S)NC2=O)c1OC | -0.91
O=c1cc(-c2ccccc2)nc2nc(C(F)(F)F)[nH]n12 | -2.4
COc1ccc2c(c1)CCc1sc(/N=C/c3ccc(C(F)(F)F)cc3)nc1-2 | -0.89
CCOC(=O)CNC(=O)c1c(OC)cccc1OC | -0.48
CC(C)(C)OC(=O)NCC(=O)NNC(=S)Nc1ccccc1 | -0.45
COc1ccc(CNc2ncc(-c3ccc(Br)cc3)n2C)cc1OC | -0.09
C=CC(C)Sc1nc(C)c(Cc2ccc(F)cc2)c(=O)[nH]1 (stereo unspecified) | -0.66
O=C(c1ccco1)c1cn(CCOc2ccc(Cl)cc2)c2ccccc12 | -0.39
CNS(=O)(=O)c1cc(-c2nnc3c4ccccc4c(C)nn23)ccc1OC | 1.6
Cc1ccc(C2CC(C(F)(F)F)n3ncc(C(=O)O)c3N2)cc1 (stereo unspecified) | 0.54
N#Cc1cnc(Sc2nnc(-c3ccncc3)o2)nc1N | -1.7
COc1ccc(C2CC(=O)C3=C(C2)NC(C)=C(C(=O)OC(C)C)C3c2ccc(N(C)C)cc2)cc1 (stereo unspecified) | 3.8*
COC(=O)C1=C(C)NC2=C(C(=O)CC(C)(C)C2)C1c1ccc(Br)cc1 (stereo unspecified) | -0.33
Cc1nc2c(cnn2-c2ccccc2)c(=O)n1/N=C/c1ccc2c(c1)OCO2 | 2.1
Cc1csc2c(=O)n(CCSc3ccc(Cl)cc3)c(=O)[nH]c12 | 3.1*
COC(=O)c1nc2nc(C)cc(C)n2n1 | 2.8
C=C(C)CC1C(=O)N(S(=O)(=O)c2ccc(Cl)cc2)N=C1C (stereo unspecified) | -1.6
Cc1cc(Cl)c(OC(=O)c2c(Cl)cccc2Cl)c(Cl)c1 | -1.2
Nc1ncnc2c1ncn2CCc1ccccc1 | -0.86
O=C(CCc1nc(-c2ccc(Cl)cc2)no1)NNC(=S)NCCc1ccccc1 | -0.17
Cc1c(C(=O)O)cc(-c2ccccc2)n1-c1ccccc1 | 0.83
COC(=O)c1c(C)oc2ccc(OC(=O)N3CCOCC3)cc12 | 5.7*
SMILES | Dicer processing
O=C(CC1(O)C(=O)Nc2ccccc21)c1ccc(C2CCCCC2)cc1 (stereo unspecified) | 4.2*
CCOC(=O)c1cc(-c2nc(C(=O)NN)cs2)c(C)nc1C(F)(F)F | -1.4
Cc1cc(S(=O)(=O)Nc2ccc3c(c2)OCC2CCCN32)c(C)s1 (stereo unspecified) | 6.7
O=S(=O)(c1ccc(NC(=S)NC2CCCC2)cc1)N1CCCCC1 | 1.8
CC(C)(C)NC(=O)c1nn2c(c1Br)NC(c1ccccc1)CC2C(F)(F)F (stereo unspecified) | -0.07
CCCCSC1=C(C#N)C(=O)NC(CC(C)C)S1 (stereo unspecified) | 2.9
COc1ccccc1Nc1nc(N)nc(CSc2nc3ccccc3s2)n1 | 1.6

Screening results: PubChem, Center for Chemical Genomics, University of Michigan
